Compound activity (PubChem BioAssay)
A selection: hits, their analogues and other compounds. The true share with any hit is near 4.6%.
FXN GAA850 act: FXN promoter activators, primary screen, cell-based, luciferase luminescence, HEK293 lucGAA850; HEK293 lucGAA850 FXN promoter luciferase reporter, 24 h; percent of 10 µM SAHA response; activation, % at 6 µM; actives 0.56% (n = 360,000);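 active = activation above the average of all compounds screened plus 3 SD, cutoff fixed separately per campaign, cut at about 7.5% in these data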
AHR activator: AHR activators, primary screen, cell-based, luminescence, luciferase reporter, human. activation, % at 5 µM. Aryl hydrocarbon receptor (Homo sapiens), P35869. AHR-responsive luciferase reporter cells. actives 2.5% (n = 320,000). AID 2796, 2010; in the data active = activation above about 47%
Target sequence (P35869 whole entry, looked up): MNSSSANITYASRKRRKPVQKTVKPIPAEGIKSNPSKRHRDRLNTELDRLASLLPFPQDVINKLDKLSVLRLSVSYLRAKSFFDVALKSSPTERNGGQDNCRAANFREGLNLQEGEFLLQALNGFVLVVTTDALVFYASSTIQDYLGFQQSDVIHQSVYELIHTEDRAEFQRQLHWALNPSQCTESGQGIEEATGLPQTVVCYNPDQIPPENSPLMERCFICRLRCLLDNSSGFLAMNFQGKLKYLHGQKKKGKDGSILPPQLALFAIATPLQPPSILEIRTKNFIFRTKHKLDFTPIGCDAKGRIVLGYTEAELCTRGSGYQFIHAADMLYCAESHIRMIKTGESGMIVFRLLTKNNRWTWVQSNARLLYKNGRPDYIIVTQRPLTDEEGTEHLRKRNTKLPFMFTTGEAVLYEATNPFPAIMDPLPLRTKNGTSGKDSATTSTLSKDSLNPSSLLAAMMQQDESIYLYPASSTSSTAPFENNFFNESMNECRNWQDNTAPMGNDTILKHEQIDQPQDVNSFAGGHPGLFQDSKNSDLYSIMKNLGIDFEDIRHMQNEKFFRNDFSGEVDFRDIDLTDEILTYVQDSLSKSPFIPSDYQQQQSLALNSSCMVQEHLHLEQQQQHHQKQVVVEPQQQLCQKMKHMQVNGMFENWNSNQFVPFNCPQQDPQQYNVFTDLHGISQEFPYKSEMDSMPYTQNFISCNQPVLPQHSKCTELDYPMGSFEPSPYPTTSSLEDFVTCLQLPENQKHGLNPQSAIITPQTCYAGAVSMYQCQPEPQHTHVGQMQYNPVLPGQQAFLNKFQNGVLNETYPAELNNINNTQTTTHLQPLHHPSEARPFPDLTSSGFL
HSF-1 act: HSF-1 activators, primary screen, NIH3T3-HGL cells, MG132 stress, luminescence, single point | NIH3T3-HGL HSF-1 luciferase reporter, 8 h; 100% = twice DMSO control signal | activation, % at 9 µM | actives 1.7% (n = 300,000);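 active = mean replicate activation of at least 50% with a set share of replicates each reaching 50%; inconclusive = only one of those two conditions met; inactive = mean below 50% and too few replicates reaching it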
HSF1 inhib: HSF1 inhibitors in luciferase reporter cells, primary screen, cell-based, NIH3T3, luminescence; NIH3T3-HGL HSE-luciferase, MG132-induced, luminescence 8 h; active compounds read low; activity change, negative = inhibition, % at 7.5 µM (by protocol); actives 0.77% (n = 300,000);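 active = more than half of replicate wells show activity change below -50%, luminescence cut by over half; inconclusive = some wells, but at most half, below -50%; inactive = no replicate well below -50%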;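 note: luciferase reports HSF-1 transcriptional activity via heat shock element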
Each line names hits and unclear results; the compound was inactive in the other large screens.

Cc1oncc1C(=O)Nc1ccc2ccccc2c1	HSF-1 act 66 (no result: AHR activator)
COc1ccc(CNc2ncc(-c3ccc(F)cc3)n2C)c2ccccc12	AHR activator 61
CC(NCC(=O)NCCc1ccc(S(N)(=O)=O)cc1)c1ccc(F)cc1 (stereo unspecified)	HSF-1 act 52
CSc1nc(C)c2cc(C)oc2n1	none
Cn1nnc2c(NCc3ccco3)nccc21	none
O=C(NC1CCCCC1)c1cc2cc(Br)ccc2o1	HSF-1 act 68
O=C(Nc1cccc(Cl)c1)c1ccc(Cn2cc(Cl)cn2)cc1	HSF-1 act 53
Cc1nn2c(COc3ccc(NC(=O)c4ccccc4)cc3)nnc2c2ccccc12	none
CSc1ccccc1NC(=O)CSCc1nc2sc(C)c(C)c2c(=O)[nH]1	none
Cc1ccc(-n2c(=S)[nH]c3sc4c(c3c2=O)CCC4)cc1	none
Cc1ccc(NC(=O)COC(=O)C2=COCCO2)cc1	none
Cc1ccc(-c2nnn(CC(=O)N(c3ccccc3)C(C(=O)NCC3CCCO3)c3ccc(Cl)cc3)n2)cc1 (stereo unspecified)	none
Nc1cc(-c2ccc(Br)cc2)nc2cc(-c3ccccc3)nn12	none
Cc1cccc(C)c1N(CC(=O)Nc1cccc(N(C)S(C)(=O)=O)c1)S(C)(=O)=O	none
CCCCC(=O)NC(c1ccco1)c1cc(Cl)c2cccnc2c1O (stereo unspecified)	none
O=C1CCC(C(=O)OCC(=O)N2N=C3/C(=C\c4ccccc4)CCCC3C2c2ccccc2)N1 (stereo unspecified)	none (no result: AHR activator, HSF-1 act, HSF1 inhib)
Cc1c(C(=O)Nc2c(C)n(C)n(-c3ccccc3)c2=O)oc2c(Cl)cccc12	none
CCOC(=O)c1c(NC(=O)Nc2ccccc2)sc(C)c1C	AHR activator 49
Cc1c(-c2ccccc2)[n+](=O)c2c(n1[O-])CCC2	HSF1 inhib -87
COc1ccc2c(c1)c(C(C)=O)c(C)n2CCc1ccccc1	none
O=C(COc1cc(Cl)c(Cl)cc1Cl)Nc1cccc(O)c1	HSF-1 act 87
O=C(NCc1cccnc1)C(=O)NCC(c1ccco1)N1CCN(c2ccccc2)CC1 (stereo unspecified)	HSF-1 act 80
COC(=O)c1cn[nH]c1NC(=S)Nc1ccc(Cl)c(Cl)c1	AHR activator 48, HSF1 inhib -60
COc1ccc([C@@H]2[C@@H]3C(=O)N(C(C)(C)C)C(=O)[C@@H]3[C@]3(Cc4ccccc4)C(=O)N(c4ccc(OC)cc4)C(=O)N23)cc1	none
Cc1cccc(/C=N\NC(=O)c2sccc2-n2cccc2)c1	AHR activator 63.7
S=c1[nH]nc(-c2ccncc2)n1/N=C/C(Cl)=C\c1ccccc1	HSF-1 act 78.1
O=C(Nc1cccc([N+](=O)[O-])c1)c1cccc(C(=O)Nc2cccc([N+](=O)[O-])c2)c1	none
CCCS(=O)(=O)N1CCCC(C(=O)N2CCC(Cc3ccccc3)CC2)C1 (stereo unspecified)	HSF1 inhib -81.2
CSc1cccc(NC(=O)CC(C)n2ccnc2)c1 (stereo unspecified)	AHR activator 58.2
COc1ccc(OC)c(S(=O)(=O)Nc2ccccc2C(=O)N2CCCCC2)c1	none (no result: AHR activator, HSF-1 act, HSF1 inhib)
C/C(=N\N=C(/C)c1cccc(N)c1)c1cccc(N)c1	HSF-1 act 64
COC(=O)/C(C#N)=C\c1c(OC)[nH]c2ccccc12	none
O=C(Nc1cccc(C(F)(F)F)c1)Nn1cnnc1	none (no result: AHR activator)
Cc1c(Cl)cnc(NC(=O)CSc2nnc(C)n2Cc2ccccc2)c1Cl	none (no result: HSF-1 act, HSF1 inhib)
Cc1ccc2ccccc2c1Cn1c(-n2ccnc2)nc2c1c(=O)n(C)c(=O)n2C	none
CSc1ccc(/C=C/C(=O)c2ccc(O)cc2)cc1	HSF-1 act 60
CCN(CC)S(=O)(=O)c1cccc(C(=O)OCC(=O)C23CC4CC(CC(C4)C2)C3)c1	none
NS(=O)(=O)c1cc([N+](=O)[O-])ccc1NCc1cccnc1	none
CCOC(=O)N1CCC(NC(=O)c2cc3c(-c4ccc(Cl)cc4)nn(C)c3s2)CC1	none (no result: HSF-1 act, HSF1 inhib)
CNC(=O)c1csc(-c2ccc(Cl)cc2)n1	none (no result: HSF-1 act, HSF1 inhib)
Cc1cccn2c(=O)c(C=NCc3ccco3)c(Nc3ccc(SC(F)F)cc3)nc12	AHR activator 49
O=C(CC1C(=O)NCCN1Cc1cccc(F)c1)NC1CCCCC1 (stereo unspecified)	none
Cc1ccc(-n2[nH]c(=O)c3cccnc32)cc1	AHR activator 64
Cc1ccc(S(=O)(=O)Nc2cccc(C(=O)NCc3ccccn3)c2)cc1F	none
Cc1cc(NCCCn2ccnc2)n2ncc(-c3ccccc3)c2n1	none (no result: HSF-1 act, HSF1 inhib)
O=C1CCCC/C1=C/Nc1cccc(C(F)(F)F)c1	none
O=C(c1ccc(S(=O)(=O)Nc2ccccc2F)cc1)N1CCCCCC1	none
CC(=O)c1cccc(NC(=O)c2ccc3ccccc3c2)c1	HSF-1 act 55.4
COc1ccccc1/C=C/C=N/n1c(-c2n[nH]c3c2CCC3)n[nH]c1=S	AHR activator 55.0
CNC(=O)c1csc(-c2ccncc2)n1	none
O=C1OCCN1CCNCc1cn(-c2ccc(F)cc2)nc1-c1ccccc1Cl	none
NS(=O)(=O)c1ccc(CCNC(=O)c2ccc([N+](=O)[O-])s2)cc1	HSF-1 act 94
CN1CCCCc2c1nc1ccccc1c2N (tested in a mixture with another compound)	none
Cc1c(Cl)cccc1NC(=O)c1cc(-c2ccccc2O)n[nH]1	HSF-1 act 87
COc1ccc(CC(=O)Nc2c3c(nn2-c2ccccc2C)CS(=O)C3)cc1 (stereo unspecified)	none
CCCc1c(C(=O)N/N=C/c2cccs2)nnn1-c1nonc1N	AHR activator 61
Cc1cccc2c(N=Nc3ccccc3)c(O)[nH]c12	AHR activator 76, HSF-1 act 61
O=C(NC(=S)N(CCc1ccccc1)CCc1ccccc1)c1ccco1	HSF-1 act 68
Cc1noc(C)c1C(=O)Nc1sc(C)c(-c2ccccc2)c1C#N	none
Cc1ccc(NC(=S)N2CCN(Cc3ccccc3)CC2)cc1	none
Cc1ccc(-c2nc(C#N)c(NCCc3ccccn3)o2)cc1	AHR activator 73
NC1=NC(=O)/C(=C\c2ccco2)S1	none
CCCNC(=O)Nc1ccc(C)cc1C	HSF-1 act 51
Cc1ccc(NC(=O)CCN2CCCCC2)cc1	HSF1 inhib -63.4
Cc1cccc(NC(=O)Cn2nc([N+](=O)[O-])c(Br)c2C)n1	none
Oc1ccc2ccccc2c1C=NCc1cn2ccsc2n1	AHR activator 66
Cc1ccc(C(=O)Nc2ccccc2C(=O)O)cc1S(=O)(=O)NCc1ccccc1	HSF1 inhib -92
Cn1ncc(N)c1C(=O)Nc1cccc(C(F)(F)F)c1	none
Cc1ccccc1S(=O)(=O)N(C)C[C@@H]1OCc2cnnn2CCCC(=O)N([C@H](C)CO)C[C@H]1C	none (no result: AHR activator, HSF-1 act, HSF1 inhib)
COCCCNC(=O)c1cc2c(-c3ccc(Cl)cc3)nn(C)c2s1	AHR activator 64
Cc1cc(=O)[nH]c(Nc2ccc(Cl)cc2)n1	none
CC(=O)Nc1sc2c(c1-c1nc3ccccc3s1)CN(C(C)C)CC2	FXN GAA850 act 23, AHR activator 74 (no result: HSF-1 act, HSF1 inhib)
Cc1cccc(C(=O)Nc2sc(C)c(-c3ccccc3)c2C#N)c1	AHR activator 50
COC(=O)c1oc2ccccc2c1N	AHR activator 77
CCCC(c1nnnn1C1CCCCC1)N1CCN(C(=O)c2ccco2)CC1 (stereo unspecified)	none
O=C(NC1CCCCC1)C(c1cccs1)N(C(=O)c1ccco1)c1ccc2c(c1)OCCO2 (stereo unspecified)	none
